HepG2 tox: counter-screen for TGF-b inhibitors: cytotoxicity in HepG2 cells; HepG2 CAGA-GFP viability, ATP luminescence, 18 h; Potency, µM (highest dose often 46.1 µM), actives largely listed as cytotoxic; hit rate 0.76% among 410,000; AID 588856
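CellTiter-Glo luminescence gave cytotoxicity after 18 hours at 37 degrees C. The cells were HepG2 CAGA-GFP in 1% FBS DMEM, stimulated with 500 pg/mL TGF-beta after compound addition. %Activity was normalised to no-cell wells (complete cell-killing) and DMSO (no toxicity), and curves were fitted and classified.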
TDP1 cell CPT: DT40-hTDP1 cell growth loss with CPT; chicken DT40 Tdp1-/-;hTDP1 cells + 20 nM CPT, ATP luminescence, 48 h; Potency, µM (series often up to 46.2 µM), most hits filed as inhibitors; hit rate 12% among 420,000; further: nearly all actives have a fitted effect of over 55% in size
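Chicken DT40 Tdp1-/- cells complemented with human TDP1, 400 cells/well, exposed to compounds plus 20 nM camptothecin for at least 48 h at 37 C; viability read as ATP content by CellTiter-Glo luminescence.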
TGFb inhibitor: TGF-b pathway inhibition; hit rate 1.2% among 410,000; HepG2 CAGA-GFP TGF-b/SMAD3 reporter, GFP fluorescence, 18 h; TGF-beta stimulated, 500 pg/mL final; Potency, µM (titrated, usually from 46.1 µM), usual class: inhibitors; AID 588855; further: nearly all actives have a fitted effect of over 65% in size
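First, reporter cells (HEPG2 CAGA-GFP) rested 2 h at 37 degrees C. Next, compounds were pinned in and TGF-beta added to 500 pg/mL final. After 18 h, GFP was imaged per cell and summed per well.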
DT40 TDP1 no CPT: qHTS for Inhibitors of human tyrosyl-DNA phosphodiesterase 1 (TDP1): qHTS in cells in absence of CPT; DT40 Tdp1-/- hTDP1 cells, no CPT, ATP luminescence, 48 h; hit rate 15% among 420,000; Potency, µM (highest dose often 46.2 µM), actives largely listed as inhibitors; AID 686978, 2013; further: nearly all actives have a fitted effect of over 55% in size
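DT40 Tdp1-/-;hTDP1 cells, no CPT (DMSO vehicle only), 400 cells/well; compounds pin-transferred; ≥48 hr, 37 °C; CellTiter-Glo 30 min RT dark, luminescence read.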
ATXN viability: cell viability loss in ATXN counter-screen; S2 cells (HEK-293 line with an ATXN2-luciferase reporter) viability, CellTiter-Fluor protease fluorescence, 24 h; Potency, µM (series often up to 56.7 µM), usual class: cytotoxic; hit rate 0.49% among 400,000; further: nearly all actives have a fitted effect of over 40% in size
ATXN2 expr inh: inhibitors of ATXN2 expression; HEK-293 ATXN2-luciferase reporter, luminescence, 24 h; Potency, µM (doses to about 57 µM), most hits filed as inhibitors; hit rate 0.72% among 360,000; AID 1745845; further: nearly all actives have a fitted effect of over 55% in size
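qHTS (up to 57 uM final) was run with 24 h compound exposure of reporter cells at 37 °C. Each well was multiplexed: SteadyGlo luminescence measured ATXN2-luciferase expression after a fluorogenic Gly-Phe-AFC viability readout (25 uM final).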
Numbers stand for hits; 0 = inactive; ? = inconclusive; - = no result shown; ! = not confirmed by another sample; [ ] = another dose, or the depositor's remark. Rows were chosen to be rich in hits. Some 17% of all compounds tested hit in one or more screens of this group. The call rests on the fitted dose curve; in most records, active means well fitted curve in the direction sought with a large enough effect; inconclusive means small, poorly fitted or top-dose-only effect, or another doubt; inactive means no such curve, though single readings can be large; an effect the other way counts as inactive or inconclusive.

SMILES | HepG2 tox | TDP1 cell CPT | TGFb inhibitor | DT40 TDP1 no CPT | ATXN viability | ATXN2 expr inh
O=C(c1cc(COc2ccc(F)c(F)c2)on1)N1CCN(C/C=C/c2ccccc2)CC1 | 0 | ? | ? | 26µM | 0 | 0
CC(=O)Nc1ccc(NC(=O)C(C)OC(=O)CNS(=O)(=O)c2ccc(Br)cc2Cl)cc1 (centres undefined) | 0 | 0 | 0 | 23µM | 0 | 0
C[C@H](NC(=O)c1ccc2c(c1)OCO2)c1nnc2ccccn12 | 0 | 0 | 0 | 0 | 0 | -
C=C1c2ccccc2S(=O)(=O)N(Cc2ccccc2)C1COCc1ccccc1 (centres undefined) | 0 | 0 | ? | 0 | 0 | 0
CCc1ccc(C(=O)c2cn(CC(=O)Nc3cccc(OC)c3)c3cc4c(cc3c2=O)OCO4)cc1 | 0 | 0 | 0 | ? | 0 | 0
Cc1ccnc(SCC(=O)c2cc3ccccc3o2)n1 | 0 | ? | 0 | ? | 0 | 0
C[C@@H]1CCCCO[C@@H](CN(C)S(C)(=O)=O)[C@@H](C)CN([C@H](C)CO)C(=O)c2cc(N(C)C)ccc2O1 | 0 | 0 | 0 | 0 | 0 | 0
CC(C)[C@@H](N)C(=O)NC[C@H]1O[C@@H](n2cnc3c(N)ncnc32)[C@H](O)[C@@H]1O | 0 | ? | 0 | 0 | 0 | 0
CC(C)C(=O)Nc1ccccc1Cc1ccccc1 | 0 | 0 | 0 | 0 | 0 | 0
Cc1cccc(-c2c3c(=O)n(C)c(=O)n(C)c3cn2-c2cc(N)c(Cl)cc2Cl)c1 | 0 | 5.8µM | ? | 3.7µM | - | -
CN1CCN(c2ccc(NC(=O)c3ccc(C(F)(F)F)cc3)cn2)CC1 | 0 | 0 | 0 | 0 | 0 | 0
Cc1cccc(NC(=S)NNC(=O)COc2ccc(Cl)cc2Cl)c1 | 0 | 0 | 0 | 0 | 0 | 0
O=C(CSc1cccc[n+]1[O-])c1ccc(Cl)s1 | 0 | 0.731µM | 0 | 1.3µM | 0 | 0
Cc1cc(C)c(CN2CCN(C(=O)CC[C@H]3O[C@@H](n4ccc(=O)[nH]c4=O)[C@H](O)[C@@H]3O)CC2)c(C)c1 | 0 | 0 | 0 | ? | 0 | 0
COc1ccccc1/C=C/c1nc2ccccc2c(=O)o1 | 0 | 0 | 0 | 0 | 0 | 0
COc1cc(NC(=O)c2ccc(Cl)cc2)c(OC)cc1NC(=O)CN1CCCCC1 | 0 | ? | 0 | 18.4µM | 0 | 0
CC1=NN(c2cccc(C(=O)O)c2)C(=O)/C1=C\C=C/c1ccccc1 | 0 | 0.581µM | ? | 1.3µM | ? | ?
CN(C)S(=O)(=O)Nc1cc(F)cc(F)c1 | 0 | 0 | 0 | 0 | 0 | 0
Cc1nc(N)nc(N)c1-c1ccc(Cl)c(Cl)c1 | 0.63µM | 0.26µM | ? | 0.16µM | 0 | 7.9µM!
Cc1ccccc1NC(=O)C[n+]1cc(-c2ccccc2)n2c1CCC2 | 0 | 0 | 0 | 0 | 0 | 0
COc1cccc(NC(=O)C(=O)NCCc2ccc(F)cc2)c1 | 20µM | 0 | 0 | 0 | 0 | 0
CCc1ccc(C(=O)c2cn(CC(=O)Nc3ccc4c(c3)OCCO4)c3ccc(F)cc3c2=O)cc1 | 0 | 0 | 0 | 0 | 0 | 0
Nc1ncnc2c1ncn2[C@@H]1O[C@H](C(=O)N(CCC2=CCCCC2)CC2CC2)[C@@H](O)[C@H]1O | 0 | ? | 0 | 16µM | 0 | 0
CCOc1ccc(CNC(=S)N/N=C/c2ccc(OC)c(OC)c2)cc1 | 0 | 0 | ? | ? | 0 | 0
O=[N+]([O-])c1ccc(NCCNS(=O)(=O)c2ccccc2)c(C(F)(F)F)c1 | 0 | 26µM | 0 | 18µM | 0 | 0
SMILES | HepG2 tox | TDP1 cell CPT | TGFb inhibitor | DT40 TDP1 no CPT | ATXN viability | ATXN2 expr inh
COc1ccc(NC(=O)C2=C(C)Nc3nc(SCc4ccc(C)cc4C)nn3C2c2cccc(OC)c2OC)cc1 (centres undefined) | 0 | 0 | 0 | 0 | 0 | 0
COc1ccc(-c2n[nH]c(C)c2-c2ccc(Cl)cc2)c(O)c1OC | 18µM | ? | 0 | ? | 0 | 0
CCc1ccc(-c2nc(CS(=O)CC(=O)NCCc3ccc(C)cc3)c(C)o2)cc1 (centres undefined) | 0 | 23.1µM | ? | ? | - | -
O=C1C=C(NCc2ccccc2)c2ccccc2C1=O | 0 | 5.8µM | ? | 15µM | ? | 0[11.3 µM]
CC(C)Oc1ccc(CC(=O)NNC(=S)Nc2ccccc2)cc1 | 0 | ? | 0 | ? | 0 | -
COc1cccc(C(=O)N2c3nc(-c4ccco4)nn3C3(CCCCC3)[C@@H]3CCCC[C@@H]32)c1 | 0 | ? | 0 | 16.4µM | - | -
Cn1nnnc1SCCNCc1ccccc1OCc1ccc(Cl)cc1Cl | 0 | 18µM | ? | 9.2µM | - | -
Cc1cccc(OC(C)C(=O)Nc2nonc2-c2ccc(Br)cc2)c1C (centres undefined) | 0 | 26µM | 0 | 16µM | 0 | 0
O=C(O)C(Cc1c[nH]c2ccccc12)NS(=O)(=O)c1ccc(Cl)cc1 (centres undefined) | 0 | 0 | 0 | 0 | 0 | 0
O=C(COc1ccc(F)cc1Cl)Nc1cc(S(=O)(=O)N2CCOCC2)ccc1N1CCCCC1 | 0 | ? | 0 | ? | 0 | 0
OC[C@@H](O)[C@@H](O[C@H]1O[C@H](CO)[C@@H](O)[C@H](O)[C@H]1O)[C@H](O)[C@@H](O)CO | 0 | 0 | 0 | 0 | 0 | 0
Cc1ccc(CN2CCN(/N=C/C(Br)=C\c3ccccc3)CC2)cc1 | 0 | ? | ? | 4.1µM | 0 | 0
O=C(CN1CCC(C(O)(c2ccccc2)c2ccccc2)CC1)Nc1ccccc1 | 0 | 21µM | 0 | 16µM | ? | 0
O=C(NCCn1cc(SCc2ccc(F)cc2)c2ccccc21)c1c(F)cccc1F | 0 | ? | ? | ? | ? | 0
O=c1cnc2cncnc2n1Cc1ccccc1 | - | 5.8µM | - | 7.31µM | - | -
CNC(=O)/C(C#N)=C/c1cc(C)n(-c2ccc(N3CCOCC3)cc2)c1C | 0 | 3.3µM | 0 | ? | 0 | 0
COc1ccc(/C=C/C(=O)NC(=S)NNC(=O)c2cc(OC)c(OC)c(OC)c2)cc1OC | 0 | ? | 0 | 14.6µM | 0 | -
COc1ccc(N2CCN(C3CCCN(Cc4cccc(C(C)=O)c4)C3)CC2)cc1 (centres undefined) | 0 | 0 | 0 | 0 | 0 | 0
O=C(c1ccco1)n1nc(-c2ccccc2)nc1NCc1ccccc1Cl | 0 | 0 | 0 | ? | 0 | 0
N#CCCCc1cc2ccccc2cn1 | 0 | 0 | 0 | 0 | 0 | 0
Cn1c(=O)c2c(SCC(=O)NCc3ccco3)nc(-c3ccccc3)nc2n(C)c1=O | 0 | 0 | 0 | 0 | 0 | 0

Assay outcomes from PubChem BioAssay.
